Results as given in PubChem BioAssay (NCI).
About 79,000 compounds went through this panel and 15% of them were active in at least one assay; those are over-represented in the sample as a whole. Values without a mark were called inactive. Active and inactive are the calls of the source. Cut-off read from the data, not from the text of the source: active = growth inhibition above about 70%; inactive = the rest. Where a SMILES comes first, the peptide text is derived from it. The star is where a group is joined. Myristoyl = CCCCCCCCCCCCCC(=O)*

Legend:
[1] = NCI Yeast Anticancer Drug Screen. Data for the rad50 strain (AID 155);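 note: 0% = growth of vehicle-only cultures of the same strain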; settings: S. cerevisiae rad50 strain growth inhibition; at 50.0 µM; stronger effect = higher value
Method in brief: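 Readout: growth inhibition relative to vehicle-treated cultures. Compound exposure was carried out in a genetically defined yeast strain deficient in DNA damage repair.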

[2] = NCI Yeast Anticancer Drug Screen. Data for the mec2-1 strain (AID 157); settings: S. cerevisiae mec2-1 strain, at 50.0 µM, stronger effect = higher value
Method in brief: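 Vehicle-treated cultures served as reference for growth inhibition of compound-exposed mec2-1 yeast.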

[3] = NCI Yeast Anticancer Drug Screen. Data for the sgs1 mgt1 strain (AID 161);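 note: 0% = growth of cultures given vehicle only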; settings: S. cerevisiae sgs1 mgt1 strain, at 50.0 µM, stronger effect = higher value
Method in brief: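 Genetically altered yeast, compound exposure, growth inhibition relative to vehicle.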

[4] = NCI Yeast Anticancer Drug Screen. Data for the cln2 rad14 strain (AID 165);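 note: 0% = growth equal to vehicle treated cultures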; settings: S. cerevisiae cln2 rad14 strain, at 50.0 µM, stronger effect = higher value
Method in brief: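 Each compound was tested on cln2 rad14 yeast. Inhibition of growth was calculated against vehicle-exposed controls.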

[5] = NCI Yeast Anticancer Drug Screen. Data for the bub3 strain (AID 167); settings: S. cerevisiae bub3 mutant strain, at 50.0 µM, stronger effect = higher value
Method in brief: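 Readout: yeast growth inhibition, expressed relative to vehicle-only wells. The test organism is a mutant strain from a panel with lesions in DNA repair or checkpoint genes.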

[6] = NCI Yeast Anticancer Drug Screen. Data for the mlh1 rad18 strain (AID 175); settings: S. cerevisiae mlh1 rad18 strain growth inhibition; at 50.0 µM; stronger effect = higher value
Method in brief: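 Vehicle-treated cultures served as the reference for growth inhibition in a yeast strain carrying DNA damage repair alterations exposed to each compound.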

Structure (SMILES)	growth inhibition [1]	growth inhibition [2]	growth inhibition [3]	growth inhibition [4]	growth inhibition [5]	growth inhibition [6]
CC(C)CC/C(=N\NC(N)=O)C1CCOCC1	-3.1%	14.2%	9.25%	-7.2%	-0.05%	-3.85%
OCCN(CCO)c1ccc2c(C(F)(F)F)cc(C(F)(F)F)nc2n1	0.45%	-8.25%	15.8%	0.7%	10.6%	16.1%
NS(=O)(=O)c1ccc(NC(=O)c2cccc3c(=O)c4ccccc4[nH]c23)cc1	-2.55%	-1.95%	-13.2%	14.8%	-6%	-14.1%
COc1ccc(NC(=O)C(=O)Cc2nc3ccc(C(=O)c4ccccc4)cc3[nH]c2=O)c([N+](=O)[O-])c1	36%	2.65%	12.7%	19.1%	11.8%	22.6%
COc1ccc(C(=O)c2ccc(OC)cc2)cc1	-15.1%	-27.1%	-3.1%	-17.6%	1.6%	-15.1%
CC(=O)Nc1cc(NC(C)=O)c(N=O)c(NC(C)=O)n1	-19.5%	-13.2%	-0.7%	-3.45%	-15.8%	7.35%
C/C=C/COc1cc2c(cc1C(C)c1ccc(OC)cc1)OCO2 (stereo unspecified)	-9.3%	-0.95%	-6.15%	24.4%	-3.85%	-1.2%
Cc1ccc(C)c(CNC(=O)C2CCCCC2C(=O)O)c1 (stereo unspecified)	9.3%	33.6%	37.2%	-0.6%	34.6%	-3.2%
CC(C)CCNc1nc(N)[nH]c(=O)c1NC=O	-16.7%	16.1%	-0.55%	7.5%	2.7%	-56.6%
CCCCCCC(=O)/C=C/c1cccc(OCc2cccc(Cl)c2)c1	24.4%	16.8%	19.1%	16.8%	1.55%	4.65%
CN1CCC2(CC1)C(=O)N(NC(N)=O)C(=O)C2c1ccccc1 (stereo unspecified)	15%	2.15%	5.7%	1.2%	1%	13.8%
CC(C)NC(=O)OCCN=c1c2ccccc2ccc2ccccc12	53.3%	49.8%	65.9%	22.7%	60.1%	38.9%
CC(=O)OCC(=O)[C@@]1(O)CC[C@H]2[C@@H]3CC[C@H]4[C@H](Br)C(=O)CC[C@]4(C)[C@H]3C(=O)C[C@@]21C	-20.1%	-33.1%	-11.3%	-12.8%	-8.1%	-23.9%
CCNC(=O)C1Cc2ccccc2N(CC)C1 (stereo unspecified)	-13.4%	-6.65%	-0.75%	-12.2%	-1.9%	2.75%
Cc1cnc(-c2ccccc2)o1	8.7%	5.4%	-4.8%	3.9%	0.9%	-12.7%
C1CCC2(CCC34CCCCC3CCCC4)CCCCC2C1 (stereo unspecified)	99.5% (active)	99.7% (active)	99.5% (active)	99.3% (active)	99.5% (active)	98.2% (active)
CC(=O)c1c(Cl)cc(Cl)c(Cl)c1Cc1c(Cl)c(Cl)cc(Cl)c1C(C)=O	9.5%	9.8%	7%	18.2%	5.95%	9.55%
N#CCCN1CCCSC1=S	6.15%	17.1%	4.2%	4.05%	-3.1%	1.7%
Oc1cccc(Oc2cccc(Oc3cccc(O)c3)c2)c1	-14.4%	-14.2%	-4.3%	-8.65%	8.35%	-7.85%
O=C1CC(C(=O)O)C(C(Cl)(Cl)Cl)O1 (stereo unspecified)	-18.9%	-26.4%	1.8%	-22.7%	-6.7%	-1.2%
COC(=O)C(=O)c1c(-c2cccnc2)[nH]c2ccccc12	7.3%	-7.1%	1.05%	-9.05%	13.2%	4%

Structure (SMILES)	growth inhibition [1]	growth inhibition [2]	growth inhibition [3]	growth inhibition [4]	growth inhibition [5]	growth inhibition [6]
COc1ccc(C(O)(c2ccc(OC)cc2)c2ccccc2Cc2ccccc2OC)cc1	-61.6%	1.65%	-22.3%	-20.6%	0.65%	-21.4%
CCCCCCCCCCCCCC(=O)NCC(=O)NC(CO)C(=O)NC(CO)C(=O)NC(CCCCN)C(=O)NC(CO)C(=O)NC(CCCCN)C(=O)N1CCCC1C(=O)NC(CCCCN)C(=O)NC(CC(=O)O)C(N)=O (stereo unspecified) (Myristoyl-GSSKSKPKD-NH2; configuration not given here)	7.25%	-2.55%	-3.9%	6.1%	10.3%	14%
CCN(CC)c1nc2ccccc2o1	-16.9%	16%	3.7%	-36.8%	-19.9%	-9.2%
CCN(CC)CCC(=O)c1ccc(C)cc1	-37.4%	-46.8%	-26.1%	11.2%	0.5%	-23.1%
COC1OC(CO)C(OC(=O)Nc2ccccc2)C(OC(=O)Nc2ccccc2)C1O (stereo unspecified)	-16.9%	-10.7%	-1.4%	-38.1%	2.7%	-8.15%
O=C(O)c1ccc(Cl)c(N=C/C=C/c2ccccc2)c1	1.85%	-37.5%	6.6%	-15.3%	3.45%	-6.9%
C/C(=C\c1ccc(Cl)cc1)C(C)(C)C(=O)O	15.1%	-23.2%	-1.25%	-6.95%	11%	19.6%
NC(Cc1cc(I)c(Oc2ccc(O)c(I)c2)c(I)c1)C(=O)O (stereo unspecified)	-5.1%	-1.35%	-9.5%	-27.5%	-30.5%	33.4%
CC1=C(C(=O)NNC(=O)CC#N)CC(C(=O)NNC(=O)CC#N)=C(C)N1	-27.7%	-43.8%	-20.8%	-24.6%	-27.4%	-0.05%
COc1ccccc1N=Nc1c(C)nc(N)nc1-c1ccccc1	23.1%	10.4%	25.9%	7.9%	4.6%	23.6%
CC1CCCCNC1=S (stereo unspecified)	-6.95%	19.6%	19.9%	6.6%	17.8%	27.1%
N#C/C(=C\c1ccc2ccccc2c1)c1ccccc1	37.9%	14.9%	12.8%	17%	25.7%	52%
COc1ccc(OC)c(NC(=O)c2ccccc2Cl)c1	-4.85%	-1.95%	16.7%	-13%	48.2%	-16.8%
O=c1[nH][nH]c(=O)c(Cl)c1Cl	1.55%	1.6%	-17.5%	0.25%	-0.85%	13.3%
C/C(O)=C(/C=NC(=S)c1ccncc1)C(=O)Nc1ccccc1	-36.8%	-1.8%	-49%	-26.5%	-45.1%	-36.3%
O=C(CCCCC(=O)OC1CCCCC1)OC1CCCCC1	-4.95%	3.65%	-6.45%	-60.3%	-1.05%	10.8%
Cc1c(C)n(S(=O)(=O)c2ccccc2)c2ccccc12	20.6%	10.4%	21.4%	27.9%	13.2%	27.4%
N#Cc1ccc(OCCCCCOc2ccc([N+](=O)[O-])cc2)cc1	19.4%	11.6%	8.65%	12.8%	13.9%	4.4%
CCc1ccc(NC(=O)Nc2cccc(Cl)c2)cc1	-5.8%	14.4%	-5.35%	-19.6%	-0.55%	4.9%
COc1c(C)c(=O)n2c3ccccc3n(C)c2c1C#N	19.5%	10.3%	-18.4%	8.55%	0.85%	14.8%
